Measured values: PubChem BioAssay (Tox21)
Inconclusive results are not listed. The source made the active and inactive calls. Unless noted, calls come from the whole dose curve.

Tests used:
[1] = Nuclear factor erythroid 2-related factor 2/antioxidant responsive element (Nrf2/ARE) small molecule agonists: qHTS cell viability counter screen in human keratinocytes (AID 1919968; active = well fitted curve in the direction sought with a large enough effect in the repeat runs; an effect the other way counts as inactive or inconclusive; note: nearly all actives have a fitted effect of over 55% in size)
Procedure, shortened: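 Fluorescence read-out from CellTiter-Fluor after 1 h at 37 C. Wells held HaCaT-derived ARE-luciferase reporter cells (1,500/well) treated 23 h with DMSO-dissolved compounds. Run in the same wells as the luciferase agonist read.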

[2] = Nuclear factor erythroid 2-related factor 2/antioxidant responsive element (Nrf2/ARE) small molecule agonists: luciferase reporter gene qHTS assay in human keratinocytes (AID 1919969); note: nearly all actives have a fitted effect of over 35% in size
[3] = target: Gonadotropin-releasing hormone receptor (Homo sapiens) (UniProt P30968); experiment: Human gonadotropin-releasing hormone receptor (GnRHR) small molecule agonists, calcium flux assay in GnRHR-HEK293 cells (AID 1920063); note: nearly all actives have a fitted effect of over 35% in size
Procedure, shortened: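 Calcium-dye fluorescence, Ex/Em=480/540, recorded every 1 sec over 3 min after compound addition to GnRHR-HEK293 cells. Cells had been seeded 18 hours earlier and dye-loaded for 1 hour at 37 C. Fifteen concentrations, triplicates.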

[4] = target: KiSS-1 receptor (Homo sapiens) (UniProt Q969F8); experiment: Human kisspeptin (KISS1R) small molecule agonists, calcium flux assay in KISS1R-HEK293 cells (AID 1920064; active = well fitted curve in the direction sought with a large enough effect in the repeat runs; an effect the other way counts as inactive or inconclusive)
Procedure, shortened: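 Calcium flux read-out: kinetic fluorescence at Ex/Em=480/540, 1 s intervals over 3 min, after pin-tool compound addition to dye-loaded KISS1R-HEK293 cells. Fifteen concentrations, triplicates.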

[5] = G protein-coupled receptor (GPCR) small molecule agonists, calcium flux assay: HEK293 wild type cell line counter screen (AID 1920065)
Procedure, shortened: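 Agonist mode; 18 h seeding at 37 C, 1 h dye load at 37 C; compounds pinned from DMSO, ATP as positive control; kinetic fluorescence 480/540 nm, 3 min, 1 s reads; 15 concentrations, triplicate.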

[6] = p53 small molecule agonists, cell-based qHTS assay with human liver microsomes (AID 1963577);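 note: p53 response element beta-lactamase reporter cells with liver microsomes plus NADPH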
Procedure, shortened: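 In this qHTS, p53 response-element beta-lactamase cells receive test compound together with a microsome/NADPH activating system (0.5 mg/mL final each) and are incubated 16 h at 37 C before LiveBLAzer fluorescence detection.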

[7] = p53 small molecule agonists, cell-based qHTS assay with rat liver microsomes (AID 1963578)
Procedure, shortened: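 Agonist mode in p53RE-bla reporter cells, with compounds co-incubated 16 h at 37 C alongside 0.5 mg/mL rat liver microsomes and 0.5 mg/mL NADPH (final), followed by a 2 h LiveBLAzer detection step.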

[8] = p53 small molecule agonists, cell-based qHTS assay with human liver microsomes: qHTS cell viability counter screen (AID 1963579); note: nearly all actives have a fitted effect of over 45% in size
Procedure, shortened: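 Metabolically activated exposure: compounds, human liver microsomes and NADPH (0.5 mg/mL final apiece) were added to p53RE-bla cells seeded 5 h earlier, left 16 h at 37 C, and then assessed for viability by CellTiter-Glo luminescence.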

[9] = p53 small molecule agonists, cell-based qHTS assay with rat liver microsomes: qHTS cell viability counter screen (AID 1963580); note: nearly all actives have a fitted effect of over 45% in size
Procedure, shortened: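 Rat liver microsome (0.5 mg/mL final) and NADPH (0.5 mg/mL final) co-incubation with compounds for 16 h at 37 C on HCT-116 p53RE-bla cells; cytotoxicity taken from intracellular ATP luminescence.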

[10] = p53 small molecule agonists, cell-based qHTS assay: qHTS cell viability counter screen (AID 1963581); note: nearly all actives have a fitted effect of over 45% in size
Procedure, shortened: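 Cytotoxicity read-out: ATP-based luminescence (CellTiter-Glo, 30 min RT) measured in the same wells as the p53 reporter assay, HCT-116 p53RE-bla cells, 16 h compound exposure at 37 C.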

[11] = p53 small molecule agonists, cell-based qHTS assay (AID 1963582; active = well fitted activation curve with a large enough effect in the signal ratio in the repeat runs, not every such curve was filed as active; the % refers to the signal ratio)
Procedure, shortened: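 Fluorescence intensity read-out of a beta-lactamase reporter under a p53 response element. Cells were exposed to DMSO-dissolved compounds for 16 h at 37 C, then developed with FRET substrate for 2 h at RT.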

[12] = target: 5-hydroxytryptamine receptor 2A (Homo sapiens) (UniProt P28223); experiment: 5-hydroxytryptamine receptor 2A (HTR2A) small molecule antagonists, cell-based qHTS assay (AID 1963586); note: nearly all actives have a fitted effect of over 45% in size
Procedure, shortened: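 CHO cells stably expressing human HTR2A were plated for 18 h at 37 C, then loaded with calcium dye for 1 h. Compounds were preincubated 5 min at room temperature before DOI (4 nM solution) was added. Kinetic fluorescence was read for 3 min.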

[13] = target: 5-hydroxytryptamine receptor 2A (Homo sapiens) (UniProt P28223); experiment: 5-hydroxytryptamine receptor 2A (HTR2A) small molecule agonists, cell-based qHTS assay (AID 1963587); note: nearly all actives have a fitted effect of over 30% in size
Procedure, shortened: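 Kinetic calcium-flux fluorescence (2 min, 1 sec intervals) after compound addition in agonist mode. HTR2A-CHO cells were cultured 18 h, then dye-loaded 1 h at 37 C.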

[14] = target: Muscarinic acetylcholine receptor M1 (Homo sapiens) (UniProt P11229); experiment: Cholinergic receptor muscarinic 1 (CHRM1) small molecule antagonists, cell-based qHTS assay (AID 1963588); note: nearly all actives have a fitted effect of over 40% in size
Procedure, shortened: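 Compounds were tested at 15 concentrations in three independent runs. Dye-loaded CHRM1-CHO cells were exposed 5 min at room temperature before stimulation by acetylcholine added at 50nM. Intracellular calcium was read kinetically on FDSS for 3 min.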

[15] = target: Muscarinic acetylcholine receptor M1 (Homo sapiens) (UniProt P11229); experiment: Cholinergic receptor muscarinic 1 (CHRM1) small molecule agonists, cell-based qHTS assay (AID 1963589); note: nearly all actives have a fitted effect of over 35% in size
Procedure, shortened: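 Calcium flux read-out: kinetic fluorescence at 1 sec intervals after pin-tool compound addition to dye-loaded CHRM1-CHO cells (human M1). Agonist mode; 15 concentrations tested in triplicate independent runs.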

[16] = cAMP Responsive Elements (CRE) small molecule agonists, cell-based qHTS assay (AID 1963590)
Procedure, shortened: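 Beta-lactamase reporter readout: LiveBLAzer B/G FRET substrate, 2 h at room temperature, added after 3 h compound treatment of CRE-bla HEK 293T cells at 37 C/5% CO2.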

[17] = cAMP Responsive Elements (CRE) small molecule antagonists, cell-based qHTS assay (AID 1963591; active = well fitted inhibition curve with a large enough effect in the signal ratio in the repeat runs, not every such curve was filed as active; the % refers to the signal ratio)
Procedure, shortened: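 HEK293T CRE-bla; 18 h preincubation; compound pin-transfer; NKH477 0.25 uM final, 3 h, 37 C; LiveBLAzer FRET substrate 2 h RT.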

[18] = target: Beta-2 adrenergic receptor (Homo sapiens) (UniProt P07550); experiment: Adrenergic beta2 receptor (ADRB2) small molecule antagonists, cell-based qHTS assay (AID 1963592); note: series mostly up to about 92 µM; nearly all actives have a fitted effect of over 50% in size
Procedure, shortened: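 Assay format: CHO-ADRB2 cells, 18-20hr seeding at 37C/5% CO2, then compound plus 1nM isoproterenol agonist mix for 0.5hr RT. Homogeneous time-resolved fluorescence cAMP detection after 1hr, expressed as 665/615 nm ratio.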

[19] = target: D(2) dopamine receptor (Homo sapiens) (UniProt P14416); experiment: Dopamine D2 receptor (DRD2) small molecule agonists, cell-based qHTS assay (AID 1963594); note: nearly all actives have a fitted effect of over 35% in size
Procedure, shortened: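 cAMP accumulation in DRD2-HEK293 cells measured by HTRF after 1 h detection; compounds added 10 min before NKH477 (200nM […]) forskolin-analogue stimulation, 30 min at room temperature, with Ro20-1724 present at 0.1 mM final.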

[20] = target: D(2) dopamine receptor (Homo sapiens) (UniProt P14416); experiment: Dopamine D2 receptor (DRD2) small molecule antagonists, cell-based qHTS assay (AID 1963595; active = well fitted inhibition curve with a large enough effect in the signal ratio in the repeat runs, with a control signal flat; the % refers to the signal ratio)
Procedure, shortened: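 Readout: HTRF cAMP, cAMP-d2 competing with cellular cAMP for anti-cAMP cryptate, read after 1 h. Cells: DRD2-HEK293. Conditions: 0.1 mM Ro20-1724, 12 nM quinpirole, 200 nM NKH477, 30 min RT.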

Measured: Potency

D(2) dopamine receptor (Homo sapiens), sequence (P14416 whole entry, looked up): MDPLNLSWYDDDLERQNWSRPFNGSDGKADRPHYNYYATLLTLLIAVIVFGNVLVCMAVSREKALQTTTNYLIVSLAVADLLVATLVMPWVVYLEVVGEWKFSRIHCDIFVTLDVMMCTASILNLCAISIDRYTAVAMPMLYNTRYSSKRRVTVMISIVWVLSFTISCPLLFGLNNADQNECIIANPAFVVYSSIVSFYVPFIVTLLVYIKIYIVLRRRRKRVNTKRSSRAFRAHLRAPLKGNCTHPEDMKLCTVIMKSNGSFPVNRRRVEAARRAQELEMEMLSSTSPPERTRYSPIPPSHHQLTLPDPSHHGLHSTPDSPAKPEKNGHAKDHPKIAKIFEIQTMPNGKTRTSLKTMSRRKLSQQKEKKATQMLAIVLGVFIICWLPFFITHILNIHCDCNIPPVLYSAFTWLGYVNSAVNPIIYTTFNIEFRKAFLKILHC
KiSS-1 receptor (Homo sapiens), sequence (Q969F8 whole entry, looked up): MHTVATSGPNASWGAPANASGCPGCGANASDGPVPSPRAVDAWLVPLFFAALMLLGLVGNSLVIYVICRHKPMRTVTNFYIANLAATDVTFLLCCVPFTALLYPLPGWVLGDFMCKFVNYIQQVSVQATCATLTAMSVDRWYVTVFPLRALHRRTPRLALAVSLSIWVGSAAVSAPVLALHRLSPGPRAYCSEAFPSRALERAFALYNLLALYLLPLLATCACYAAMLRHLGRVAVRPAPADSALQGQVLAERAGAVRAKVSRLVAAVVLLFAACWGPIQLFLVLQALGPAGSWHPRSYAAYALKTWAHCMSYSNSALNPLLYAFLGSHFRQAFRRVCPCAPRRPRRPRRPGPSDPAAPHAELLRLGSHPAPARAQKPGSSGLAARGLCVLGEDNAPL
Muscarinic acetylcholine receptor M1 (Homo sapiens), sequence (P11229 whole entry, looked up): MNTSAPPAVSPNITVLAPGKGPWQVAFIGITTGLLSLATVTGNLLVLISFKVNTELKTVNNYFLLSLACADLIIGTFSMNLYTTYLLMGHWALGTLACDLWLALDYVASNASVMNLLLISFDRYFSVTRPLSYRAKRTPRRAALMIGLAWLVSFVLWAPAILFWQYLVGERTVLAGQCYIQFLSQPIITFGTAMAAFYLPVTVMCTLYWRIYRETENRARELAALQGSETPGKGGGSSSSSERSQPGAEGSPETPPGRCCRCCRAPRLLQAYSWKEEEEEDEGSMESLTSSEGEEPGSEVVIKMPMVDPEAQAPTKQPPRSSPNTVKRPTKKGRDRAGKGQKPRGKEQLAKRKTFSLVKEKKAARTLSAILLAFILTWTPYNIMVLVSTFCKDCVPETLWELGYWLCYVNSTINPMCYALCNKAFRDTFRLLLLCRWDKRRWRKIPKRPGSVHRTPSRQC
Gonadotropin-releasing hormone receptor (Homo sapiens), sequence (P30968 whole entry, looked up): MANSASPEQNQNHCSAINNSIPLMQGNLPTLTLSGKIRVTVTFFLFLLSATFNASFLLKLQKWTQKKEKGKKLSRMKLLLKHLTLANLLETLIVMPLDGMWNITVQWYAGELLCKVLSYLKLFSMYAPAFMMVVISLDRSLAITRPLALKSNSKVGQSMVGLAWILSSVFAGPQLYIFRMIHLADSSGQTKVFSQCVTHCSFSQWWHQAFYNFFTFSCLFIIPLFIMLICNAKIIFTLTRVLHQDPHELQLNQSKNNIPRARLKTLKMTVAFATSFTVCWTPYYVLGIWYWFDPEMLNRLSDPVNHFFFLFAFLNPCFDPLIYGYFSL
5-hydroxytryptamine receptor 2A (Homo sapiens), sequence (P28223 whole entry, looked up): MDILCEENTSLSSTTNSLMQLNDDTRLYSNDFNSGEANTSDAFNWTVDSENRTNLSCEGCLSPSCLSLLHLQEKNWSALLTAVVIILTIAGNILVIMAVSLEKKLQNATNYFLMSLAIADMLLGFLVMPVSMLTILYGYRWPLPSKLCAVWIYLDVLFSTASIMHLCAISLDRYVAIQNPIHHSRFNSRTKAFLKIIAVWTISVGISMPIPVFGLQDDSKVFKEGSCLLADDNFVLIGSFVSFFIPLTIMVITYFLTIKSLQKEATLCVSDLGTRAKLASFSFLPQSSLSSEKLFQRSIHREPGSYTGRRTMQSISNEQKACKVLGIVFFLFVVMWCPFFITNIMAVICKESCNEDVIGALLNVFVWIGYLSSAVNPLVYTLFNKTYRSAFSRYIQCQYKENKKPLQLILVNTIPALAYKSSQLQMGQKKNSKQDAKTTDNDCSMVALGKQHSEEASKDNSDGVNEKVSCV
Beta-2 adrenergic receptor (Homo sapiens), sequence (P07550 whole entry, looked up): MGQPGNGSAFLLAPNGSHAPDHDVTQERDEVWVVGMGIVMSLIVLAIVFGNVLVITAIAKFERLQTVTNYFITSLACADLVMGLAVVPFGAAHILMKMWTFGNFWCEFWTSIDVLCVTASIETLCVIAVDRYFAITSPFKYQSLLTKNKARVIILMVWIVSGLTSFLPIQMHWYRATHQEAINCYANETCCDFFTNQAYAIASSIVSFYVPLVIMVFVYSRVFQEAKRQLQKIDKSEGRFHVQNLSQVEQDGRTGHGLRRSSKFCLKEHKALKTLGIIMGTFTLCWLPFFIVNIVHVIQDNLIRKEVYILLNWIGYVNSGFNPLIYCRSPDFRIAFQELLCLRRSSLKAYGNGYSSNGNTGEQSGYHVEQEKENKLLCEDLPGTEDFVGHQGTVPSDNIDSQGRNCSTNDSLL

CCC(C)C(C)(COC(N)=O)COC(N)=O (stereo not drawn)
inactive: all assays above

CC(C)(N)Cc1ccccc1Cl
inactive: all assays above

OCCSCSCCO
inactive: all assays above

CCN(C)N=O
not listed: [19]
inactive: all other assays above

C[C@]1(O)CC[C@H]2[C@@H]3CCC4=CC(=O)CC[C@]4(C)[C@@]3(F)[C@@H](O)C[C@@]21C
not listed: [19]
inactive: all other assays above

Clc1ccc(C2(Cn3cncn3)OCCO2)c(Cl)c1
inactive: all assays above

CC(C=O)Cc1ccc2c(c1)OCO2 (stereo not drawn)
inactive: all assays above

O=C1CC(=O)NC(=O)N1
inactive: all assays above

CCCCON=O
inactive: all assays above
